Shown are actives, neighbours in structure and some others; about 0.4% of the full set was active somewhere.
GLA spleen mod: qHTS Assay for Inhibitors and Activators of Human alpha-Galactosidase From Spleen Homogenate; Alpha-galactosidase A (Homo sapiens), P06280; human spleen homogenate, 4MU-alpha-Gal fluorescence, 40 min; Potency, µM (top dose mostly 80 µM), inactives show top-dose activity change, negative = inhibition, most hits filed as inhibitors; 240,000 compounds, 0.008% hits; AID 2107, 2009;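 note: potency is the fitted concentration of half-maximal effect; 0% = enzyme with vehicle and -100% = no enzyme basal signal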
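Inhibition or activation of alpha-galactosidase in human spleen homogenate is scored by 4-MU fluorescence after 40 min at 37C, pH 5.0, with 1 mM substrate. AC50s come from concentration-response fitted to the Hill equation.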
GAA spleen mod: qHTS Assay for Inhibitors and Activators of Human alpha-Glucosidase From Spleen Homogenate; human spleen homogenate, 4-MU-alpha-glucoside fluorescence; Potency, µM (top dose mostly 79.9 µM), for inactives: top-dose activity change, negative = inhibition, usual class: inhibitors; 240,000 compounds, 0.006% hits;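 note: potency is the fitted concentration of half-maximal effect; 0% = enzyme with vehicle and -100% = no enzyme basal signal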
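Enzyme source: human spleen homogenate, 1 ug/well. Buffer 50 mM citric acid/K phosphate pH 5.0, 0.01% Tween-20. 4-MU-alpha-glucoside 1 mM; 37 C x 40 min; NaOH/glycine stop; fluorescence.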
GLA inh pH 4.5: qHTS Assay for Inhibitors of Human alpha-Galactosidase at pH 4.5; activity change, negative = inhibition, % at 105 µM; purified enzyme, 4-MU-alpha-Gal fluorescence, pH 4.5; AID 1467, 2008; 230,000 tested, under 10 active; Alpha-galactosidase A (Homo sapiens), P06280;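 note: 0% = full activity with enzyme and -100% = basal without enzyme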
Target sequence (P06280 whole entry, looked up): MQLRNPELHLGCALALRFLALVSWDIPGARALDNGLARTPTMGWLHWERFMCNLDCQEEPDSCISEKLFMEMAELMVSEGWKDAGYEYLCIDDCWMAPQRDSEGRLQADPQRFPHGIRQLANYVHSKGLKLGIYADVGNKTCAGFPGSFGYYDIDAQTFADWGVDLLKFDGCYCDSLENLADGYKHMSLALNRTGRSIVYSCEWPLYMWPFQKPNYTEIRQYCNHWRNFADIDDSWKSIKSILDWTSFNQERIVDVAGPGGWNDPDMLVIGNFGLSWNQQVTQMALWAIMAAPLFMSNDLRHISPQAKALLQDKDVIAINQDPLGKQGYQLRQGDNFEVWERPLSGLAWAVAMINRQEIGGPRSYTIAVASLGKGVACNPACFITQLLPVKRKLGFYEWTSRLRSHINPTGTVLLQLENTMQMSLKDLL
GAA inh: qHTS Assay for Inhibitors of Human alpha-Glucosidase as a Potential Chaperone Treatment of Pompe Disease; 200,000 compounds, 0.005% hits; purified human GAA, 4-MU-alpha-glucoside fluorescence; AID 1466, 2008; Lysosomal alpha-glucosidase (Homo sapiens), P10253; Potency, µM (series often up to 76.9 µM), for the others: at the highest dose activity change, negative = inhibition, most hits filed as inhibitors;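 note: potency is the fitted concentration of half-maximal effect; plate controls were uninhibited enzyme wells for no effect and no-enzyme background for full effect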
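Activity normalized between no-enzyme (basal) and enzyme-only wells. Conditions: 4 nM human enzyme, 400 uM fluorogenic substrate, citrate/phosphate pH 5.0 with Tween-20, 20 min room temperature, compounds up to 77 uM.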
GAA glycogen mod: qHTS Assay for Inhibitors and Activators of Human alpha-Glucosidase Cleavage of Glycogen; Lysosomal alpha-glucosidase (Homo sapiens), P10253; AID 2100, 2009; recombinant GAA, glycogen substrate, Amplex Red glucose oxidase fluorescence; Potency, µM (titrated, usually from 76.4 µM), for the others: top-dose activity change, negative = inhibition, usual class: inhibitors; 300,000 compounds, 0.38% hits;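 note: potency is the fitted concentration of half-maximal effect; 0% = full enzyme reaction and -100% = no-enzyme basal signal; the screen sought inhibitors and activators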
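Recombinant enzyme (4 nM final) with compounds titrated up to 77 uM and bovine liver glycogen (30 ug) in citrate pH 5.0, 0.01% Tween-20, 37 C 40 min. Released glucose detected by Amplex Red/glucose oxidase (Ex 573/Em 610); AC50 from Hill fits.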
Active calls of the source: *; ? = inconclusive; · = no result given; [ ] = dose if it differs, or a comment. Calls come from the whole dose curve; as a rule, active = well fitted curve in the direction sought with a large enough effect; inconclusive = small, poorly fitted or top-dose-only effect, or another doubt; inactive = no such curve, though single readings can be large; an effect the other way counts as inactive or inconclusive.

SMILES	GLA spleen mod	GAA spleen mod	GLA inh pH 4.5	GAA inh	GAA glycogen mod
Cc1c(NC(=O)C(F)(F)F)ccc2nc3c(=O)n(C)c(=O)n(C)c3nc12	·	·	·	·	-3%[76.3 µM]
O=C1/C(=C\c2ccc(O)c(O)c2)N=C2CCCCCN12	-7%	-7%	-15	·	7.1µM*
O=C(N/N=C/c1ccc(O)c(O)c1)N/N=C/c1ccc(O)c(O)c1	·	·	·	·	1.4µM*
CCn1c2ccccc2c2cc(CN3CCN(Cc4ccccc4C)CC3)ccc21	·	·	·	·	-11%[76.3 µM]
COc1cccc(-n2sc3c(c2=S)-c2cc(OC)ccc2NC3(C)C)c1	-6%	-6%	-7	-8%	40µM*
CC(C)CC(=O)N1CCN(S(=O)(=O)c2ccccc2)CC1	-1%	-7%	3	?	-3%
Cc1cc(C)c(S(=O)(=O)Nc2ccc(O)cc2)c(C)c1	-12%	6%	-2	-8%	40µM*
Cc1c(N=Cc2ccco2)c(=O)n(-c2ccccc2)n1C	-4%	-15%	8	3%	10µM*
COc1cc(OC)cc(-c2nc3nc(C)c(CCC(=O)Nc4ccc(C)c(C)c4)c(C)n3n2)c1	·	·	·	·	-1%[76.3 µM]
Cc1cc(O)ccc1N=Cc1c(C(F)(F)F)[nH][nH]c1=O	-2%	3%	3	-11%	22µM*
Cc1ccc(CNc2ccc(N3CCOCC3)cc2)s1	0%	-3%	5	-3%	28µM*
Cc1ccn2c(C(=O)NN=C3CCCCCCC3)c(C)nc2c1	-4%	3%	0	11%	40µM*
Cc1ccc(S(=O)(=O)Nc2cc(C)c(O)cc2C)cc1	5%	3%	3	4%	3.5µM*
CCOC(=O)C1CCN(S(=O)(=O)c2ccc3c(c2)CC(=O)N3)CC1	·	·	·	·	14µM*
CCS(=O)(=O)Nc1c(C(=O)OC)[nH]c2ccccc12	7%	-1%	6	-3%	4.5µM*
COc1ccc(C(O)(C(=O)NNc2ccc(C)cc2)c2cccs2)cc1 (centres undefined)	-1%	1%	1	-2%	20µM*
COc1ccc(N2C(=O)CC(Nc3ccc(N4CCOCC4)cc3)C2=O)c(OC)c1 (centres undefined)	4%	-4%	10	?	?
NNC(=O)c1nc(-c2ccccc2)n2c1CCCCC2	2%	-8%	3	3%	18µM*
CCOc1ccc(NC(=O)N(CCCN2CCOCC2)Cc2cccnc2)cc1	-8%	-1%	-3	-10%	13%
COc1ccc(C2Sc3ccccc3N(CCN(C)C)C(=O)[C@@H]2OC(C)=O)cc1 (some centres undefined)	1%	4%	·	·	·
O=C1NCCCC2c3c(cc(Br)c(O)c3Br)OC12N1CCOCC1 (centres undefined)	9%	-1%	7	-1%	-14%
Cc1ccccc1NC(=O)c1sc2nc(-c3ccncc3)ccc2c1N	·	·	·	·	16%[76.3 µM]
O=C1OC2(CCCCC2)OC(=O)C1=CNc1ccc2c(c1)OCO2	-7%	-1%	6	-4%	1%
OCC1CCCN(C(=S)Nc2ccc(OC(F)F)cc2)C1 (centres undefined)	2%	-7%	-1	3%	12%
COc1ccc(NC(=O)c2cnc[nH]2)cc1	·	·	·	·	-6%[76.3 µM]
SMILES	GLA spleen mod	GAA spleen mod	GLA inh pH 4.5	GAA inh	GAA glycogen mod
Cc1ccc(Nc2nc(-c3c(C)nc4ncccn34)cs2)cc1	-3%	-5%	-6	4%	?
COc1cccc(/C=C2/C(=O)NN(c3ccc(C)c(C)c3)C2=O)c1	·	·	·	·	32µM*
COc1cc(Cn2c(-c3ccc(O)c(OC)c3)nc3ccccc32)ccc1O	7%	4%	1	·	28µM*
CC(C)[C@H](NC(=O)OC(C)(C)C)[C@@H](O)CC(=O)OC(C)(C)C	-17%[17.5 µM]	-8%[17.4 µM]	·	·	·
Cc1ccn2c(Nc3ccc4c(c3)OCO4)c(-c3ccc(O)cc3)nc2c1	3%	-1%	-1	·	11µM*
Cc1ccc(-n2nc(C)c3c2OC(N)=C(C#N)C3c2ccoc2)cc1 (centres undefined)	4%	-3%	9	-4%	22µM*
CC1(C)Nc2ccc(O)cc2-c2c1ssc2=S	-1%	4%	-8	2%	40µM*
Brc1ccc2nc(-c3ccncc3)c(NC3CCCC3)n2c1	7%	2%	?	-14%	9.9µM*
O=C1NC(=O)C(Cc2ccc(OCCN3COc4ccccc4C3=O)cc2)S1 (centres undefined)	4%	-4%	·	·	·
O=C(CSc1ncc(C(F)(F)F)cc1Cl)N1CCN(S(=O)(=O)c2ccc(Cl)cc2)CC1	11%	-10%	-1	?	-6%
COc1cccc(NS(=O)(=O)c2ccc3[nH]cc(C(=O)N4CCCC4)c(=O)c3c2)c1	·	·	·	·	28µM*
CC(C)c1ccc(NC(=O)Cn2cc(S(=O)(=O)Cc3ccccc3Cl)c3ccccc32)cc1	·	·	·	·	7%[76.3 µM]
O=C1OCC(CO)(CO)N=C1NNc1cc(Cl)ccc1Cl	1%	-5%	0	-10%	8.9µM*
O=C1Cc2cc(S(=O)(=O)N3CCN(c4ccc(O)cc4)CC3)ccc2N1	·	·	·	·	6.7µM*
Cc1ccccc1N(C(=O)c1ccccn1)C(C(=O)NCc1ccccc1)c1ccncc1 (centres undefined)	·	·	·	·	-6%
COc1ccc2[nH]cc(CCNc3ccnc(-c4ccccc4C)n3)c2c1	32µM*	-21%	·	·	·
CCc1nnc(N/N=C/c2ccc(N3CCC(C)CC3)c([N+](=O)[O-])c2)n1N	-6%	-15%	-7	2%	?
N#C/C(=C\c1cc(Cl)c(OCc2ccc(Cl)cc2)c(Cl)c1)C(N)=O	-3%	1%	-9	·	1%
Oc1ccc(-c2nc(-c3ccc(O)c(O)c3)cs2)cc1	6%	1%	-2	-9%	11µM*
O=C1c2[nH]nc(-c3ccccc3O)c2C(c2cccc(Br)c2)N1Cc1ccncc1 (centres undefined)	·	·	·	·	6%[76.3 µM]
Cc1c(NC(=O)CN2CCN(c3ccc([N+](=O)[O-])cc3)CC2)c(=O)n(-c2ccccc2)n1C	-3%	-9%	-10	-4%	3%
CCOC(=O)C1CCc2sc(N)c(C#N)c21 (centres undefined)	3%	6%	-1	-13%	5µM*
CC1(C)CC(=O)C(c2c[nH]c3ccccc23)C(=O)C1	1%	-3%	6	5%	10µM*
O=C1C=C(Nc2ccccc2O)c2ccccc2C1=O	2%	?	-28	9%	12µM*
Cc1cccc2sc(NNC(=O)C3=COCCO3)nc12	1%	0%	1	4%	?
O=c1c(O)c(-c2ccc(O)cc2O)oc2cc(O)cc(O)c12	-1%	-11%	0	0%[15.4 µM]	3.2µM*
Cc1ccc2nc(-c3cccnc3)c(Nc3ccc(C(C)C)cc3)n2c1	·	·	·	·	-9%[76.3 µM]
CSCC[C@H](NC(=O)[C@H](CC(C)C)NC(=O)CNC(=O)[C@@H]1CCCN1C(=O)[C@H](Cc1ccccc1)NC(=O)[C@H](Cc1ccccc1)NC(=O)[C@H](CC(=O)O)NC(=O)[C@H](Cc1cnc[nH]1)NC(=O)[C@H](CCSC)NC(=O)[C@@H](N)CC(=O)O)C(N)=O	8%	-4%	·	·	·
